Our source for the inhibition values is PubChem BioAssay AID492956 (The Scripps Research Institute Molecular Screening Center, 2010).

As usually defined, the inhibition is the relative decrease from the control value, in per cent.

Each structure is given as a SMILES string. Out of some 340,000 compounds screened, about 3,300 (0.97%) were called active. For the sample, actives were picked, then their nearest neighbours and some compounds at random. Unmarked numbers belong to inactive results.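 The calls were made as follows: active = inhibition above the mean over all tested compounds plus 3 SD (cut at about 30% in these data); inactive = the rest.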

The assay deals with Platelet-activating factor acetylhydrolase 2, cytoplasmic (Homo sapiens) (UniProt Q99487). Kind of assay: inhibition of cytoplasmic PAF acetylhydrolase 2 – biochemical, fluorescence polarization, human, primary screen (AID 492956).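 Also: inhibitors block probe labeling of enzyme so polarization drops; 0% = enzyme with DMSO and 100% = wells lacking PAFAH2 protein.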 The note with it: recombinant PAFAH2, FP-rhodamine activity probe, at 3.39 µM, hits give high values. On the technique in general: Fluorescence polarisation rises when a labelled molecule tumbles more slowly, as on binding a larger partner.
As for `C(#CCN1CCOCC1)CCCN1CCOCC1`, the inhibition is 6.41%.
The value for `NC(=O)C1CCN(Cc2nc3c(Br)cc(Br)cc3c(=O)[nH]2)CC1` was -2.66%; that for `CC(=O)Nc1ccc(N2C(=O)CCC2=O)cc1C` was -0.05%; that for `Cc1cnc(C(=O)OCC(=O)NCCCc2ccccc2)cn1` was 4.7%.
The value for `COc1ccccc1NC(=O)COC(=O)c1ccccc1SCC(=O)N1CCCC1` was 16.2%; that for `C[C@@H]1CC[C@]2(O[C@@H](CCO)C[C@H](O)[C@H]2O)O1` was -8.93%; that for `COc1ccc(SCc2noc(C(=O)NCC3CCCO3)c2C(=O)O)cc1` (stereo not given) was 0.7%.
Under `Cc1c(C)c2c(OCC(=O)NCCCO)cc3c(c2oc1=O)CCC(C)(C)O3` stands 72.5% (active); under `Cc1c(Cl)cnc(NC(=O)COC(=O)c2ccc(S(=O)(=O)NCc3ccco3)cc2)c1Cl`, 22.8%.
With `O=C(NC1CCCCC1)n1c(=O)oc2cc(S(=O)(=O)N3CCCCC3)ccc21`, the inhibition is -3.36%.
Under `COc1cc(/C=C/C(=O)OCC(=O)NC2CC2)cc(OC)c1OC` stands 9.4%; under `Cc1cc(NS(=O)(=O)c2ccc(NC(=S)NC(=O)c3ccc(F)cc3Cl)cc2)no1`, 3.92%.
Under `CC(=O)Nc1ccc(SC[C@H](Cc2ccccc2)N2CC[C@@H](C)CCC2=O)cc1` stands 1.61%; under `O=C(NCCS(=O)(=O)N1CCN(c2ccccc2F)CC1)c1ccc(Br)o1`, -0.55%; under `CONc1nc2nonc2nc1NOC`, 5.98%.
Under `COc1cc(/C=C/C(=O)OCC(=O)Nc2cccc(Oc3ccccc3)c2)ccc1O` stands 64.5% (active); under `OC(CN1C2=NCCCN2c2ccccc21)c1ccc(Br)cc1` (stereo not given), 9.07%; under `CC1=C(C)CC(C(=O)NNC(=O)c2ccccc2O)C(C(=O)O)C1` (stereo not given), -2.13%.
For the compound `COc1ccc(/C=N/N(C)C2=NS(=O)(=O)c3ccccc32)cc1OC`, the inhibition is 31.8% (active).
Under `O=[N+]([O-])c1ccc(O)c(/C=N/Nc2ccccc2[N+](=O)[O-])c1` stands 51.1% (active); under `Cc1ccc(NC(=O)C(=O)NCC2CCN(C(=O)c3cccc([N+](=O)[O-])c3)CC2)cc1`, 3.36%.
For `Oc1ccccc1C1=NN(c2ccccc2)C(c2ccccc2)C1` (stereo not given), the inhibition was 2.45%.
Under `CC(NC(=O)COC(=O)c1ccc2c(c1)OCO2)c1ccccc1` (stereo not given) stands 55% (active); under `Cc1ccc(S(=O)(=O)N(Cc2cc3ccccc3[nH]c2=O)CC2CCCO2)cc1` (stereo not given), 4.81%; under `O=C(Nc1cccc2c1CCCC2)C1CCN(C(=O)NC2CCCCC2)CC1`, -4.67%.
In the case of `Cn1c(NC(=O)c2ccco2)c(-c2ccccc2Cl)c(=O)c2ccccc21`, the inhibition is -1.9%.
The value for `CCc1ccc(C(=O)OCC(=O)NCC(F)(F)F)cc1` was 73.5% (active); that for `Cn1c(Cn2nnc3ccccc32)nnc1SCC(=O)c1ccccc1F` was -0.21%; that for `CCc1ccc(C2C(C#N)=C(N)N(N3CCOCC3)C3=C2C(=O)CC(C)(C)C3)s1` (stereo not given) was 0.28%.
The value for `CCOC(=O)C1CCN(c2c(Nc3cc(C)cc(C)c3)c(=O)c2=O)CC1` was 7.85%; that for `O=C(Nc1nnc(SCc2c(Cl)cccc2Cl)s1)C1CCCO1` (stereo not given) was 35.8% (active).
Under `COc1ccc(C(=O)O/N=C(\N)Cc2ccc(Cl)cc2Cl)cc1OC` stands 85.3% (active).
Take `Cc1cc(C(=O)OCC(=O)c2c(N)n(C)c(=O)n(C)c2=O)c(C)o1`: the inhibition is 10.2%.
In the case of `Cc1ccc(NC(=S)Nc2ncccc2C)c(C)c1`, the inhibition is -4.32%.
Under `Cc1ccc(C)c(S(=O)(=O)Nc2cc(C)on2)c1` stands 0.2%; under `O=C(CNC(=O)c1ccco1)OCC(=O)c1ccccc1`, 4.2%.
Consider `COc1ccc(C(=O)NCC(=O)N/N=C/c2ccc([N+](=O)[O-])o2)cc1OC`, for which the inhibition was 0.4%.
For `COCCNC(=O)CN(Cc1ccco1)C(=O)CCC(=O)Nc1nccs1`, the inhibition was -1%.
Under `COc1ccc(NC(=O)ON=C2c3ccccc3-c3ccccc32)cc1` stands -4.24%; under `CCC1OC(c2ccc([N+](=O)[O-])cc2)=Nc2ccccc21` (stereo not given), 33.1% (active); under `CCCc1cc(=O)n2[nH]c(C)c(-c3ccc(Cl)cc3)c2n1`, 4.35%.
The value for `Cc1cccc(C(=O)OCC(=O)NCC(C)C)c1O` was 3.36%.
For `Cc1ccc(-n2ncc3c2CC(C)(C)CC3NC(=O)Cc2c(C)noc2C)cc1` (stereo not given), the inhibition is -3.4%.
Consider `NC(=O)CSc1nnc(NC(=O)c2ccc3ccccc3c2)s1`, for which the inhibition was 1.32%.
Consider `O=C(O)CSc1nccc2ccccc12`, for which the inhibition was 2.03%.
The value for `Cc1ccc(S(=O)(=O)N(C)C)cc1NC(=O)COC(=O)/C=C/c1cccs1` was 59.3% (active); that for `Cc1[nH]c(C)c(S(=O)(=O)N2CCN(c3cccc(C(F)(F)F)c3)CC2)c1C(=O)N1CCCCC1` was 8.89%; that for `Cc1ccc(-n2c(C)cc(C(=O)CN3C(=O)C(=O)N(C4CCCC4)C3=O)c2C)cc1` was 4.94%.
Under `CC(=O)Nc1cccc(C(=O)OCC(=O)c2ccc3c(c2)OCO3)c1` stands -2.44%.
Under `COc1cc2c(C(=O)N3CCN(C)CC3)c(CSc3ccccc3)n(C)c2cc1Br` stands -5.01%; under `CCn1ncc(Br)c1C(=O)Nc1cc(C)ccc1F`, 4.13%.
For `Cn1c(NN)nc2sc3c(c2c1=O)CCC3`, the inhibition is 4.91%.
Under `O=C(COC(=O)c1ccccc1C(=O)c1ccccc1)c1ccco1` stands 43% (active); under `CC(=O)Nc1ccc(NS(=O)(=O)c2cc(C)sc2C)cc1`, 5.36%; under `O=C(OCc1ccccc1F)c1ccc2c(c1)OCCO2`, 14.7%.
`Nc1ccc(C(=O)OCC(=O)NC2CCCc3ccccc32)cc1[N+](=O)[O-]` (stereo not given): the inhibition was 56.6% (active).
The value for `COc1ccc(C(=O)OCC(=O)Nc2ccc3[nH]c(=O)[nH]c3c2)c(OC)c1OC` was 2.25%.
Under `CN(C)S(=O)(=O)c1ccc(NC(=O)COC(=O)Cn2[nH]c(=O)c3ccccc3c2=O)cc1` stands 1.37%; under `COc1ccccc1CNC(=O)COC(=O)CNS(=O)(=O)c1ccc(NC(C)=O)cc1`, -2.61%; under `CC1(C)NC(=O)N(CC(=O)Nc2cc(C(F)(F)F)cc(C(F)(F)F)c2)C1=O`, 2.33%.
Under `COc1ccc(C(=O)NCC2CCCCC2)cc1S(=O)(=O)N1CCCC1` stands 3.82%; under `COc1ccc(C(=O)OCC(=O)Nc2cccc(C(C)=O)c2)cc1OC`, 81.3% (active); under `Cn1nccc1NC(=O)CC(CC(=O)O)c1ccccc1` (stereo not given), 4.64%.
Take `Clc1c(OCCCn2ccnc2)ccc2ccccc12`: the inhibition is 0.49%.
The value for `CC1(C)CC(O)C(CCC(O)c2ccccc2)C(C)(C)N1` (stereo not given) was 4.72%; that for `O=C1CSC(=S)N1/N=C/c1ccc(O)c([N+](=O)[O-])c1` was 38.1% (active); that for `COC(=O)c1sc(-c2ccc(C(C)(C)C)cc2)cc1NC(=O)/C=C/C(=O)O` was -3.2%.
The value for `CC(C)CNC(=O)COC(=O)c1ccccc1OCC(=O)Nc1ccc(Br)cc1` was -2.18%; that for `CC1CCCCN1C(=O)Cn1c(=O)oc2cc(S(=O)(=O)N3CCCCC3)ccc21` (stereo not given) was 0.32%.
In the case of `CCOC(=O)c1oc2c(CN3CCN(CCO)CC3)c(O)c(CC)cc2c(=O)c1-c1nc2ccccc2s1`, the inhibition is -4.68%.
Turning to `CN(CCc1ccccc1)C(=O)c1cccc(NC(=O)Cc2cccc(NC(=O)C3CCCN(C(=O)C4CCC4)C3)c2)c1` (stereo not given), the inhibition was -1.94%.
For `Cc1cccc(NS(=O)(=O)c2ccc(C(=O)NCC(C)(C)N3CCOCC3)cc2)c1C`, the inhibition is -5.69%.
The value for `COC(=O)CNc1nc(Cl)nc(N2CCC(C)CC2)n1` was -3.76%; that for `COc1ccc(NS(=O)(=O)c2ccc(C)c(C(=O)NCC(c3cccs3)N3CCOCC3)c2)cc1` (stereo not given) was 7.05%; that for `CCN(CC)c1ccc(NC(=O)CN2C(=O)NC3(CCc4ccccc43)C2=O)cc1` (stereo not given) was -0.31%.
Under `Cc1sc(NC(=O)c2ccc3ncsc3c2)c(C(N)=O)c1C` stands 1.28%.
In the case of `S=c1[nH]nc(/C=C/c2ccccc2)o1`, the inhibition is -11.5%.
Under `CC(C)C1N=C2c3ccccc3N=C(SCC(=O)c3ccc(O)c(O)c3)N2C1=O` (stereo not given) stands 43.8% (active); under `COc1ccc(Cl)cc1C(=O)OCC(=O)NCc1cccs1`, 1.83%; under `COc1ccc(C(C(=O)NCc2ccccc2)N(Cc2cccs2)C(=O)c2cnccn2)cc1` (stereo not given), 2.03%.
The value for `CC(=O)NC12CC3CC(C1)CC(C(=O)N1CCN(S(=O)(=O)c4cccs4)CC1)(C3)C2` was 17.5%; that for `O=C(Nc1nnc(SCc2c(Cl)cccc2Cl)s1)c1cccc([N+](=O)[O-])c1` was 57.2% (active).
In the case of `CCOc1ccccc1NC(=O)CCc1nnc2ccc(NCc3ccco3)nn12`, the inhibition was 3.78%.
Regarding `CCCCN(C(=O)/C=C/c1ccco1)c1c(N)n(CC(C)C)c(=O)[nH]c1=O`, the inhibition was -7.37%.
Under `Cc1onc(C(=O)NCc2ccc(F)cc2)c1[N+](=O)[O-]` stands -3.19%.
Under `COc1ccc(C(C[N+](=O)[O-])n2nc(C)cc2C)cc1` (stereo not given) stands 1.81%.
The value for `N[C@@H](Cc1ccccc1)C(=O)N1CCC(C(=O)NCC(=O)Nc2ccc(F)cc2)CC1` was -5.9%; that for `N#CCC(=O)Nc1ccc(C(=O)OCC(=O)Nc2sc3c(c2C#N)CCCC3)cc1` was -11.9%.
As for `CCOC(=O)C1=C(C)c2ccccc2OC1(C)C(=O)OCC` (stereo not given), the inhibition is 0.57%.
The value for `COc1ccc(OC)c(/C=N/NC(=O)c2ccc[n+](CC(=O)c3ccccc3)c2)c1` was -2.42%.
